“And” between values parts separate entries of the source, which are not always exact repeats. Identical values can stand only once. Inconclusive results are not listed. The source made the active and inactive calls. Calls follow the shape of the dose curve; as a rule, active = well fitted curve in the direction sought with a large enough effect; inconclusive = small, poorly fitted or top-dose-only effect, or another doubt; inactive = no such curve, though single readings can be large; an effect the other way counts as inactive or inconclusive.

The nature of assay [1]: qHTS of pediatric cancer cell lines to identify multiple opportunities for drug repurposing: Primary screen for Rh18 cells (AID 1347102). Also: nearly all actives have a fitted effect of over 65% in size. Also: potency is read from the fitted curve at half-maximal effect. An outline of the steps:
(§1)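 Cells (500-1,000/well) rested 5 h, then received compounds for 48 h; metabolically active cells were measured by CellTiter-Glo luminescence. Final concentrations spanned up to 46 µM (MIPE, 11-point) or 0.59 nM-46 µM (NPC, 8-point) in primary screens, 11-point in follow-ups.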
A general note: qHTS replaces the single test concentration by a dilution series.

Assay [2] is described as follows: qHTS of pediatric cancer cell lines to identify multiple opportunities for drug repurposing: Primary screen for OHS-50 cells (AID 1347103). Also: nearly all actives have a fitted effect of over 40% in size. Also: potency is read from the fitted curve at half-maximal effect. An outline of the steps:
as §1

Assay [3] is described as follows: qHTS of pediatric cancer cell lines to identify multiple opportunities for drug repurposing: Primary screen for RD cells (AID 1347104). Also: nearly all actives have a fitted effect of over 55% in size. Also: potency is read from the fitted curve at half-maximal effect. An outline of the steps: (§2)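 Following a 5-hour attachment period, cells at 500-1,000/well received compounds and were cultured for 48 hours. CellTiter-Glo was added and luminescence read to estimate viable, metabolically active cells.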

A short description of assay [4]: qHTS of pediatric cancer cell lines to identify multiple opportunities for drug repurposing: Primary screen for MG 63 (6-TG R) cells (AID 1347105). Also: nearly all actives have a fitted effect of over 50% in size. An outline of the steps: as §2
Assay [5] in a line: qHTS of pediatric cancer cell lines to identify multiple opportunities for drug repurposing: Primary screen for control Hh wild type fibroblast cells (AID 1347106).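 Also: series mostly up to about 46 µM; a drop in luminescence marks cytotoxicity and a rise apparent proliferation; nearly all actives have a fitted effect of over 55% in size.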 The method, boiled down: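 Viability after 48 h compound treatment at 37C, 500-1,000 cells/well, read as ATP luminescence with CellTiter-Glo. Primary screens used 11-point (MIPE, 0.78 nM-46 µM) or 8-point (NPC, 0.59 nM-46 µM) final concentrations; follow-up screens used 11-point dilutions.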

Assay [6] can be described thus: qHTS of pediatric cancer cell lines to identify multiple opportunities for drug repurposing: Primary screen for Rh30 cells (AID 1347107). Also: series mostly up to about 46 µM; nearly all actives have a fitted effect of over 75% in size. An outline of the steps: as §1
The nature of assay [7]: qHTS of pediatric cancer cell lines to identify multiple opportunities for drug repurposing: Primary screen for Rh41 cells (AID 1347108).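 Also: series mostly up to about 46 µM; luminescence drop marks cytotoxic hits; nearly all actives have a fitted effect of over 70% in size.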 An outline of the steps:
as §2

Assay [8] is described as follows: qHTS of pediatric cancer cell lines to identify multiple opportunities for drug repurposing: Confirmatory screen for NB1643 cells (AID 1347109). Also: nearly all actives have a fitted effect of over 45% in size. The method, boiled down:
as §1

Assay [9] is described as follows: qHTS of pediatric cancer cell lines to identify multiple opportunities for drug repurposing: Confirmatory screen for A673 cells (AID 1347110).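 Also: cells exposed to compound for 48 h before the viability read; nearly all actives have a fitted effect of over 65% in size.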 Also: potency is read from the fitted curve at half-maximal effect. An outline of the steps: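 Viability was read as ATP luminescence (CellTiter-Glo) after 48 h of compound exposure at 37 C in A673 cells seeded at 500-1,000/well. Titrations reached 46 uM final, with 11 points in the confirmatory screen. Concentration-response curves were fitted directly.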

Assay [10] in a line: qHTS of pediatric cancer cell lines to identify multiple opportunities for drug repurposing: Confirmatory screen for SK-N-MC cells (AID 1347111).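 Also: cells exposed to compound for 48 h before the readout; nearly all actives have a fitted effect of over 70% in size.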 Also: potency is read from the fitted curve at half-maximal effect. An outline of the steps:
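Seed 500-1,000 cells/well; rest 5 h at 37 degrees C. Pin-transfer compounds, 11-point titration. Incubate 48 h. Add CellTiter-Glo, 15 min RT, read luminescence.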

Take `CCOc1cc(N)c(Cl)cc1C(=O)NCC1CN(Cc2ccc(F)cc2)CCO1` (centres undefined): the Potency entry in assay [1], in assay [2], in [3], in assay [4], in assay [5] and in assay [6] was “inactive” throughout. In assay [7], the Potency entry is “inactive”.
On to `Cc1ncc([N+](=O)[O-])n1CCO`, for which the Potency result in [1], in assay [2], in assay [3], in assay [4], in assay [5] and in assay [6] was “inactive” in each case. In addition, in assay [7], the Potency result was “inactive”.
For `CCN(C)C(=O)Oc1cccc([C@H](C)N(C)C)c1`, the Potency result in assay [1], in [2], in assay [3], in [4], in assay [5] and in [6] was “inactive” throughout. In addition, in [7], the Potency entry is “inactive”.
Regarding `CCCOc1ccc(C(=O)OCCN(CC)CC)cc1N`, the Potency entry in [1], in assay [2], in assay [3], in assay [4], in [5] and in assay [6] was “inactive” throughout. The Potency result in [7] is “inactive”.
Turning to `CCCN[C@H]1CCc2nc(N)sc2C1`, the Potency entry in assay [1], in assay [2], in [3], in [4], in assay [5] and in assay [6] was “inactive” throughout. Besides, the Potency entry in [7] was “inactive”.
On to `COC(c1ccccc1)(c1ccccc1)[C@H](Oc1nc(C)cc(C)n1)C(=O)O`, for which the Potency entry in assay [1], in assay [2], in assay [3], in assay [4], in assay [5] and in [6] was “inactive” in each case. In addition, the Potency result in assay [7] is “inactive”.
Turning to `O=C(O)C1CCCN(CCC=C(c2ccccc2)c2ccccc2)C1` (centres undefined), the Potency entry in [1], in assay [2], in [3], in [4], in [5] and in assay [6] was “inactive” each time.
On to `CC(N)C12CC3CC(CC(C3)C1)C2` (centres undefined), for which the Potency entry in assay [1], in assay [2], in assay [3], in assay [4], in assay [5] and in assay [6] was “inactive” in each case. Further, the Potency entry in [7] is “inactive”.
With `CCOCC(O)COc1ccc(NC(=O)CC[S+](C)C)cc1` (centres undefined), the Potency result in assay [1], in [2], in assay [3], in assay [4], in [5] and in [6] was “inactive” throughout. The Potency result in [7] is “inactive”.
As for `Cc1oc(=O)oc1CN1CCN(c2cc3c(cc2F)c(=O)c(C(=O)O)c2n3C(C)S2)CC1` (centres undefined), the Potency result in assay [1], in assay [2], in [3], in [4], in assay [5] and in [6] was “inactive” in each case. Further, the Potency result in assay [7] is “inactive”.
In the case of `CC[C@H](NC(C)C)[C@H](O)c1ccc(O)c2[nH]c(=O)ccc12`, the Potency result in assay [1], in [2], in assay [3], in [4], in [5] and in assay [6] was “inactive” each time. In [7], the Potency result is “inactive”.
As to `CCN1CCCC1CNC(=O)c1cc(S(N)(=O)=O)ccc1OC` (centres undefined), the Potency entry in [1], in [2], in [3], in assay [4], in assay [5] and in [6] was “inactive” each time. In assay [7], the Potency result was “inactive”.
As to `CN(C)CCc1c[nH]c2ccc(CS(=O)(=O)N3CCCC3)cc12`, the Potency entry in [1], in assay [2], in assay [3], in assay [4], in assay [5] and in assay [6] was “inactive” each time. In assay [7], the Potency entry was “inactive”.
Turning to `CC(C)(C#N)c1cc(Cn2cncn2)cc(C(C)(C)C#N)c1`, the Potency result in assay [1], in assay [2], in assay [4], in assay [5], in assay [6] and in assay [7] was “inactive” in each case. Moreover, the Potency result in assay [8], in [9] and in [10] was “inactive” in each case.
Turning to `CCOC(=O)c1ccc(C#Cc2ccc3c(c2)C(C)(C)CCS3)nc1`, the Potency result in assay [1], in assay [3], in [4], in assay [5], in assay [6] and in assay [7] was “inactive” throughout. Moreover, the Potency entry in assay [8] is “inactive”. Besides, the Potency in assay [2] is 777 nM (active) and 54.4 nM (active).
For the molecule `O=C(O)c1ccc(-n2nc(-c3ccccc3O)nc2-c2ccccc2O)cc1`, the Potency result in [1], in assay [4], in assay [5] and in assay [6] was “inactive” throughout. The Potency in assay [2] was 21.7 µM (active).
For the molecule `C[C@@H](CN1CC(=O)NC(=O)C1)N1CC(=O)NC(=O)C1`, the Potency result in assay [1], in [2], in assay [4], in [5], in [6] and in assay [7] was “inactive” in each case. Moreover, the Potency result in assay [8], in assay [9] and in assay [10] was “inactive” in each case.
For `COc1nc(N)nc2c1ncn2[C@@H]1O[C@H](CO)[C@@H](O)[C@@H]1O`, the Potency entry in assay [1], in [2], in assay [3], in assay [4], in assay [5] and in [6] was “inactive” each time. The Potency result in assay [8] is “inactive”. The Potency in assay [9] was 1.85 µM (active); in assay [10], 2.93 µM (active).
As to `COc1cnc(NS(=O)(=O)c2ccc(N)cc2)nc1`, the Potency entry in assay [1], in [2], in assay [4], in assay [5], in [6] and in [7] was “inactive” throughout.
For `S=P(N1CC1)(N1CC1)N1CC1`, the Potency entry in [1], in assay [3], in [4], in assay [5], in assay [6] and in assay [7] was “inactive” each time. In addition, the Potency is 24.3 µM (active) in assay [2], 0.928 µM (active) in assay [9] and 3.69 µM (active) in assay [10].
On to `NS(=O)(=O)c1cc2c(cc1Cl)NC(C(Cl)Cl)NS2(=O)=O` (centres undefined), for which the Potency result in [1], in [2], in assay [3], in [4], in assay [5] and in assay [6] was “inactive” in each case. The Potency entry in assay [7] was “inactive”.
Take `CN1CCCC(n2nc(Cc3ccc(Cl)cc3)c3ccccc3c2=O)CC1` (centres undefined): the Potency in assay [1] is 1.48 µM (active); in assay [2], 27.6 µM (active) and 968 nM (active); in [3], 5.9 µM (active); in [9] it was 9.27 µM (active); in assay [10], 23.3 µM (active). In addition, the Potency entry in assay [6] and in assay [7] was “inactive” each time.
